# Compound activity: PubChem, National Center for Advancing Translational Sciences (NCATS)
# SNCA viab count – GF-AFC viability counterscreen for inhibitors of alpha-synuclein gene (SNCA) expression; HEK-293-SNCA-luc viability, GF-AFC fluorescence, 24 h; Potency, µM (series often up to 57.1 µM), most hits filed as cytotoxic; 0.12% of 150,000 active; AID 1671193, 2021; note: nearly all actives have a fitted effect of over 30% in size
#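 Cytotoxicity counterscreen: after 24 h compound treatment of genome-edited SNCA-luciferase HEK-293 cells, live-cell protease substrate GF-AFC read by fluorescence after 30 min; activity scaled between DMSO (0%) and medium-only (-100%), curves Hill-fitted.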
# hNpr1 antagonist – Natriuretic polypeptide receptor (hNpr1) antagonism - Primary qHTS; HEK293 hNpr1 GloSensor cGMP, ANP-stimulated luminescence; AID 1347048, 2019; 1.6% of 76,000 active; Potency, µM (series often up to 46.3 µM), hits mostly inhibitors; calls by dose curve; note: nearly all actives have a fitted effect of over 60% in size
#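 Compound pre-incubated 30 min at room temperature on GloSensor-loaded HEK293 cells stably carrying hNpr1 and the pGS-40F cGMP biosensor. Stimulation uses hNppA at 0.1 nM final; luminescence is taken at baseline and 20 min post-agonist.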
# SNCA expr inh – Primary qHTS assay for inhibitors of alpha-synuclein gene (SNCA) expression; HEK-293 SNCA-luciferase knock-in, luminescence, 24 h; Potency, µM (series often up to 57.2 µM), actives largely listed as inhibitors; 0.17% of 140,000 active; AID 1671194, 2021; note: nearly all actives have a fitted effect of over 45% in size
# HEK cytotox – Cytotoxic Profiling in HEK 293 Cell Line of Diverse Libraries Using Quantitative High-Throughput Screening. HEK 293 viability, ATP luminescence (CellTiter-Glo), 48-72 h. Potency, µM (doses to about 115 µM), most hits filed as inhibitors. 6.6% of 94,000 active; note: nearly all actives have a fitted effect of over 60% in size
#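 HEK 293 seeded at 250 cells/well receive compound via pintool. After 48 or 72 hr at 37 degree Celsius, 5% CO2 and 95% humidity, CellTiter-Glo is dispensed and luminescence read following 10 min at room temperature.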
# 3T3 cytotox – Cytotoxic Profiling in NIH 3T3 Cell Line of Diverse Libraries Using Quantitative High-Throughput Screening | 4.3% of 94,000 active | Potency, µM (top dose mostly 96.7 µM), actives largely listed as inhibitors | NIH 3T3 viability, CellTiter-Glo ATP luminescence, 48-72 h; note: nearly all actives have a fitted effect of over 55% in size
#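 First NIH 3T3 cells are plated at 400 cells/well; next compound is pinned in; then plates incubate 48 or 72 hr at 37 °C; finally CellTiter-Glo is added and luminescence read after 10 min.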
# Luciferase inh – Firefly luciferase inhibition profiling of diverse chemical library using quantitative high-throughput screening | 2.5% of 76,000 active | purified P. pyralis luciferase, luminescence, biochemical | Luciferin 4-monooxygenase (Photinus pyralis), P08659 | Potency, µM (titrated, usually from 115 µM), usual class: inhibitors; note: nearly all actives have a fitted effect of over 65% in size
#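 Biochemical qHTS: compound (6-point titration) added to 10uM D-luciferin plus 10uM ATP in Tris acetate pH 7.5 buffer with Mg, Tween-20 and BSA, then purified enzyme at 10nM; light output imaged.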
# Npr1 antag conf – Natriuretic polypeptide receptor (hNpr1) antagonism - Confirmation; shares compounds with hNpr1 antagonist; HEK293 hNpr1 cGMP GloSensor luminescence, ANP-stimulated; Potency, µM (top dose mostly 57.6 µM), most hits filed as inhibitors; AID 1347044, 2019; 76% of 1,400 active; calls by dose curve; note: nearly all actives have a fitted effect of over 70% in size
# NPR2 antag – Natriuretic polypeptide receptor (hNpr2) antagonism - Subtype selectivity assay. shares compounds with hNpr1 antagonist. HEK293 hNpr2 GloSensor cGMP luminescence, CNP-stimulated. Potency, µM (doses to about 57.6 µM), most hits filed as inhibitors. 67% of 1,400 active. AID 1347046, 2019; calls by dose curve; note: nearly all actives have a fitted effect of over 70% in size
# FLuc inh counter – Natriuretic polypeptide receptor (hNpr1) antagonism - Confirmation firefly luciferase (FLuc) inhibition counterscreen; shares compounds with hNpr1 antagonist; purified FLuc enzyme, luminescence, Km substrate; Potency, µM (top dose mostly 57.6 µM), actives largely listed as inhibitors; 0.7% of 1,400 active; AID 1347047, 2019
# GloSensor ctrl – Natriuretic polypeptide receptor (hNpr1) antagonism - Counterscreen GloSensor control cell line | 69% of 1,400 active | HEK293 GloSensor cGMP, SNP-stimulated, luminescence | shares compounds with hNpr1 antagonist | Potency, µM (top dose mostly 57.6 µM), most hits filed as inhibitors | AID 1347051, 2019; calls by dose curve; note: nearly all actives have a fitted effect of over 70% in size
# Hits are given with their value; . = inactive; ? = inconclusive; / = not tested or not shown. Compounds with a hit are over-represented: about 7.4% of the library has one in this group of screens. Unless noted, calls come from the whole dose curve; as a rule, active = well fitted curve in the direction sought with a large enough effect; inconclusive = small, poorly fitted or top-dose-only effect, or another doubt; inactive = no such curve, though single readings can be large; an effect the other way counts as inactive or inconclusive.
SMILES,SNCA viab count,hNpr1 antagonist,SNCA expr inh,HEK cytotox,3T3 cytotox,Luciferase inh,Npr1 antag conf,NPR2 antag,FLuc inh counter,GloSensor ctrl
Fc1ccc2c(c1)nc1n2[C@@H](CNCc2cnc3ccccc3c2)COC1,.,35µM,.,?,.,.,40µM,?,.,40µM
COC(=O)c1ccccc1NC(=O)N1CCC[C@@H](O)[C@H](NC(=O)c2ccc(OCc3ccccc3)cc2)C1,.,.,.,?,?,.,/,/,/,/
OC1CC(c2cc(N3CCC(Cc4noc(C5CC5)n4)CC3)ncn2)C1 (stereo not given),.,0.79µM,?,.,?,.,0.86µM,1.2µM,.,0.77µM
Clc1cccc(-c2cnc([C@@H]3COCCN3Cc3cnc4ccccc4c3)[nH]2)c1,.,28µM,.,63µM,79µM,.,?,?,.,?
O=C(c1ccccc1)N1CCN(c2nccc(Nc3ccccc3Cl)n2)CC1,.,/,.,?,?,/,/,/,/,/
Cc1cc(-c2cc(-c3ccccn3)nc3c(C)noc23)ccn1,.,.,.,?,?,.,/,/,/,/
Cc1ccc(C)c(NC(=O)c2cc3c(N4CCSCC4)nc(C)cn3n2)c1,.,.,.,?,.,.,/,/,/,/
CC1=C(C(=O)OC(C)C)C(c2ccc(C)cc2C)N2C(CC(=O)N3CCCC3)=CSC2=N1 (stereo not given),.,?,.,?,?,.,?,?,.,?
COc1ccc(-n2nc(C3CCN(Cc4cccc5ccccc45)CC3)[nH]c2=O)cc1,.,11µM,.,?,?,.,24µM,24µM,.,27µM
O=C(NCCN1CCOCC1)c1ccc2nc(-c3ccccc3)cn2c1,.,.,.,.,.,?,/,/,/,/
CCNc1cc(N2CCC(CCC(=O)NCc3cccc(F)c3)CC2)ncn1,.,?,?,?,?,?,/,/,/,/
O=C(c1cc2ccccc2[nH]1)N1CCC2(C1)NC(=O)N(Cc1ccc(F)cc1)C2=O (stereo not given),.,22µM,.,?,?,.,?,?,.,31µM
Cn1cc(C(=O)N2CCCC(c3nnnn3C)C2)cn1 (stereo not given),.,.,.,.,.,.,/,/,/,/
Cc1ccc(-c2nc(C(=O)N3CCN(c4ccccc4F)CC3)no2)cc1,.,.,.,?,?,?,/,/,/,/
O=C(c1ccc(F)cc1)N1CCC2(CC1)CC(N(Cc1ccc(F)cc1)C1CC1)CCO2 (stereo not given),.,?,?,?,?,.,?,?,.,?
COc1ccc(-c2noc(CC3CCN(C(=O)C4CCN(C(=O)c5ccccc5)CC4)CC3)n2)cc1,.,8.9µM,.,?,?,.,19µM,17µM,.,12µM
